In paper PMC7862700, “An all-to-all approach to the identification of sequence-specific readers for epigenetic DNA modifications on cytosine”:

Legend:
Test in all cases: DAPPL (digital affinity profiling via proximity ligation, sequencing); 10 mM Tris-HCl pH 7.5, 50 mM NaCl, 1 mM DTT, 4% glycerol, room temperature, 30 min; GST-TFs on glutathione beads, 16-mer random dsDNA library, 0.1% formaldehyde crosslink after washing; high values mean tight binding
[1] = molecular target: T1, FLI1 (Homo sapiens, UniProt Q01543 1-452); conditions: protein: recombinant; tags: N-terminal GST; dsDNA, one strand shown
T1 sequence: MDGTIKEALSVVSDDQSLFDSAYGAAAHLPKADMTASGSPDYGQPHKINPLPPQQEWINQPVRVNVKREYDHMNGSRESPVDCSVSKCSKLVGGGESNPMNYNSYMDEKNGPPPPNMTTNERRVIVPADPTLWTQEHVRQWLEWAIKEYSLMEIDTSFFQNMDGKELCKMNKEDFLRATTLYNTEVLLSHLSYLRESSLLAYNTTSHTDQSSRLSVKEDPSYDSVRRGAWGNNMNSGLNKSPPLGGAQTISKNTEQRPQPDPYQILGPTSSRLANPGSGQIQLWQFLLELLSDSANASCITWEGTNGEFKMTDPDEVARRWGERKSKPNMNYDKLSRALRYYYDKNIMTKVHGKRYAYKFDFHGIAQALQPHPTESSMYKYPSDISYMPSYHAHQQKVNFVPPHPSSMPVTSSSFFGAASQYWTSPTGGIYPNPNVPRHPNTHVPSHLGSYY
How it was run: (§1)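 Human transcription factors were made in yeast as GST fusions, captured on glutathione beads and barcoded with DNA. With a tag-only sample included, the pool was incubated with 200 nmole of a random double-stranded 16-mer DNA library in Tris/NaCl/DTT/glycerol buffer at room temperature for 30 min, then crosslinked with 0.1% formaldehyde after washing, ligated by proximity, amplified and sequenced. For binding signal, each hexamer's read frequency for a factor is divided by its frequency for the tag-only sample.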

[2] = molecular target: T2, GABPA (Homo sapiens, UniProt Q06546 1-454); conditions: protein: recombinant; tags: N-terminal GST; dsDNA, one strand shown
T2 sequence: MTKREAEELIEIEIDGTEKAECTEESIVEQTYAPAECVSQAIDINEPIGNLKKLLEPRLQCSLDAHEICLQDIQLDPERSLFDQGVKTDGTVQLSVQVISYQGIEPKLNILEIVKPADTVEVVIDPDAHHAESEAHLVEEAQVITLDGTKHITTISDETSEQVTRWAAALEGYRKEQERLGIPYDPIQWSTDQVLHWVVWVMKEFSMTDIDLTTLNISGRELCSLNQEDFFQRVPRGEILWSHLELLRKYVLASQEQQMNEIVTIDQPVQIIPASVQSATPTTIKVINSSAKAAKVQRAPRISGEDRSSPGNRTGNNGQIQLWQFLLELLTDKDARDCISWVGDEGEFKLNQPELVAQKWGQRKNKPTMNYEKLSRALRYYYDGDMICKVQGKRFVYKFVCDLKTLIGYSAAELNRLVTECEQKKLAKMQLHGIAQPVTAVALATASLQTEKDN
How it was run: as §1

[3] = molecular target: T3, ERG (Homo sapiens, UniProt P11308 1-479); conditions: protein: recombinant; tags: N-terminal GST; dsDNA, one strand shown
T3 sequence: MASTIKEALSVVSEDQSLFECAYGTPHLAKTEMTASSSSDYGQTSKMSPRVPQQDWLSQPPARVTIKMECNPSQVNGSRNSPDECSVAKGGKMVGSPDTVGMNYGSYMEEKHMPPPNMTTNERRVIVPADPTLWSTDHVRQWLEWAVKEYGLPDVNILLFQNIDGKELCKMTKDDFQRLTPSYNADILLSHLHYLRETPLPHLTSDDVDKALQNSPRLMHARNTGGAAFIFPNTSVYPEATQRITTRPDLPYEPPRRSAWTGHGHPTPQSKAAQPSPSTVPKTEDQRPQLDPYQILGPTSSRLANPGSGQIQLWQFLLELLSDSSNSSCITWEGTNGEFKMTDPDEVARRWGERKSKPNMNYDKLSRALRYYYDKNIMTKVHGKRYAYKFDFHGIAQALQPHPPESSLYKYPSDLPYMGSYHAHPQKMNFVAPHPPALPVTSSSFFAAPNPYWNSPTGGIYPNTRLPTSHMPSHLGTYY
How it was run: as §1

[4] = molecular target: ELF1 (Homo sapiens, UniProt P32519 1-619); conditions: protein: recombinant; tags: N-terminal GST; dsDNA, one strand shown
ELF1, sequence (P32519 whole entry): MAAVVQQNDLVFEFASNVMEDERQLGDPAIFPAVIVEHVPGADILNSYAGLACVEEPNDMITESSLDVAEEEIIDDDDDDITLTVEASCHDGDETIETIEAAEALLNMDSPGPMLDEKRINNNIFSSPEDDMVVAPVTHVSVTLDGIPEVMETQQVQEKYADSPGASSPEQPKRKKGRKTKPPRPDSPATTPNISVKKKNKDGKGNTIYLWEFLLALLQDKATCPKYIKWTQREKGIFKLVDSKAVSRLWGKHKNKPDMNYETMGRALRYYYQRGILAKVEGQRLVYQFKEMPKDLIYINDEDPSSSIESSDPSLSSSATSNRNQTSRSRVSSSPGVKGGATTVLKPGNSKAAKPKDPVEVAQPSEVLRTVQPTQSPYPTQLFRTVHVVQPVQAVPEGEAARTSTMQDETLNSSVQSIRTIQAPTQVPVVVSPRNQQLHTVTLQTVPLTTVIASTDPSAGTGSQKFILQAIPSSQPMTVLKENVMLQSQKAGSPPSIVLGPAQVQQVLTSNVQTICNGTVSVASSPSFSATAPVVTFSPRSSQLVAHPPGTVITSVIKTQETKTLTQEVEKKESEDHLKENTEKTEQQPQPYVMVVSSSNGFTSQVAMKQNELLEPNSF
How it was run: as §1

[5] = molecular target: T4, EHF (Homo sapiens, UniProt Q9NZC4 1-300); conditions: protein: recombinant; tags: N-terminal GST; dsDNA, one strand shown
T4 sequence: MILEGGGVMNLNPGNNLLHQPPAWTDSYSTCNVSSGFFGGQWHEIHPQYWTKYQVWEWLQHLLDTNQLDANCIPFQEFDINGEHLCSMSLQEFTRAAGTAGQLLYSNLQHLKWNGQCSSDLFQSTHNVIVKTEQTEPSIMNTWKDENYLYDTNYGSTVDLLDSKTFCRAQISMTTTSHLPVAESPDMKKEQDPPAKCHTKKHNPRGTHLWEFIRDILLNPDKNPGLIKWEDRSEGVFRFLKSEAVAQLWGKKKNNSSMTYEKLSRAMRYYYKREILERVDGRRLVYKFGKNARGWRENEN
How it was run: as §1

[6] = molecular target: SPI1 (Homo sapiens, UniProt P17947 1-270); conditions: protein: recombinant; tags: N-terminal GST; dsDNA, one strand shown
How it was run: as §1

[7] = molecular target: SPIB (Homo sapiens, UniProt Q01892 1-262); conditions: protein: recombinant; tags: N-terminal GST; dsDNA, one strand shown
SPIB, sequence (Q01892 whole entry): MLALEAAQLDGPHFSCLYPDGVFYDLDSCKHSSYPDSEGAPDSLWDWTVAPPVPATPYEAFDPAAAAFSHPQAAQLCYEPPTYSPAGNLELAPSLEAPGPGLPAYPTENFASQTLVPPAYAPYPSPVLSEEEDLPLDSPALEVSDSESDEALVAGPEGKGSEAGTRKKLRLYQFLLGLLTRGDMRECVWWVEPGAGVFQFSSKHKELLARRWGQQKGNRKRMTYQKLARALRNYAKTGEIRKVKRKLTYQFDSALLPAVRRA
How it was run: as §1

[8] = molecular target: T5, ELK3 (Homo sapiens, UniProt P41970 1-407); conditions: protein: recombinant; tags: N-terminal GST; dsDNA, one strand shown
T5 sequence: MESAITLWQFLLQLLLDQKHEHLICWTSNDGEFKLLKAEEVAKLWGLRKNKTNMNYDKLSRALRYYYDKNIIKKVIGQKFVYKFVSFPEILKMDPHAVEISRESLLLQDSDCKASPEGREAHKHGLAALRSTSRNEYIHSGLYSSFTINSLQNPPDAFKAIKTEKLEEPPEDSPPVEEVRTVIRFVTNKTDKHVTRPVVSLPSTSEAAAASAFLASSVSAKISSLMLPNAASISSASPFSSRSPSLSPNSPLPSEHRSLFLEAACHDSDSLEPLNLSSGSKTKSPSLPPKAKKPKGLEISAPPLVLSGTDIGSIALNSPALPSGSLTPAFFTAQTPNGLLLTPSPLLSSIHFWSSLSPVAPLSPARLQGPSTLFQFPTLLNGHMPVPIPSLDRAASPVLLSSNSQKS
How it was run: as §1

[9] = molecular target: T6, FEV (Homo sapiens, UniProt Q99581 1-238); conditions: protein: recombinant; tags: N-terminal GST; dsDNA, one strand shown
T6 sequence: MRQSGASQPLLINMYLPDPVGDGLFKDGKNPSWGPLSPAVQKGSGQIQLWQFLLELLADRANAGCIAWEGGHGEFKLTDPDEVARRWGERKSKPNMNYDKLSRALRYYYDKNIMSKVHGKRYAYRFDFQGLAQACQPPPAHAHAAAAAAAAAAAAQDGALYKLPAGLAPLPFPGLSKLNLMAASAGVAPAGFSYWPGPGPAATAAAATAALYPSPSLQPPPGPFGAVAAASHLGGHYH
How it was run: as §1

[10] = molecular target: ETV5 (Homo sapiens, UniProt P41161 1-510); conditions: protein: recombinant; tags: N-terminal GST; dsDNA, one strand shown
ETV5, sequence (P41161 whole entry): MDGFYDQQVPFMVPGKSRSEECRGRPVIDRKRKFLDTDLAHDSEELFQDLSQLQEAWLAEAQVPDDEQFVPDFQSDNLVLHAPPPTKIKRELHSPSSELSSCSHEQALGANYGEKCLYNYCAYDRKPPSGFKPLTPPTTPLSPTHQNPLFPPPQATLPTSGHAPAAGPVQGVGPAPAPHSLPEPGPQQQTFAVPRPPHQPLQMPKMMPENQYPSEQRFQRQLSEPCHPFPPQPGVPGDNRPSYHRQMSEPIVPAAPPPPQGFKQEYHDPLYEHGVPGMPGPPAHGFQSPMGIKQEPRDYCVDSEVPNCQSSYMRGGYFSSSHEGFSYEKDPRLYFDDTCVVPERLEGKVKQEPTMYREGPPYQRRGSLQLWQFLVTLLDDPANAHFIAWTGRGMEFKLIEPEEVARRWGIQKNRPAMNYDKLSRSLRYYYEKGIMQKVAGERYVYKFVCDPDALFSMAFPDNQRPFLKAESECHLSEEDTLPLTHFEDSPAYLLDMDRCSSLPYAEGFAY
How it was run: as §1

[11] = molecular target: HSF1 (Homo sapiens, UniProt Q00613 1-529); conditions: protein: recombinant; tags: N-terminal GST; chain copies: 3; dsDNA, one strand shown
HSF1, sequence (Q00613 whole entry): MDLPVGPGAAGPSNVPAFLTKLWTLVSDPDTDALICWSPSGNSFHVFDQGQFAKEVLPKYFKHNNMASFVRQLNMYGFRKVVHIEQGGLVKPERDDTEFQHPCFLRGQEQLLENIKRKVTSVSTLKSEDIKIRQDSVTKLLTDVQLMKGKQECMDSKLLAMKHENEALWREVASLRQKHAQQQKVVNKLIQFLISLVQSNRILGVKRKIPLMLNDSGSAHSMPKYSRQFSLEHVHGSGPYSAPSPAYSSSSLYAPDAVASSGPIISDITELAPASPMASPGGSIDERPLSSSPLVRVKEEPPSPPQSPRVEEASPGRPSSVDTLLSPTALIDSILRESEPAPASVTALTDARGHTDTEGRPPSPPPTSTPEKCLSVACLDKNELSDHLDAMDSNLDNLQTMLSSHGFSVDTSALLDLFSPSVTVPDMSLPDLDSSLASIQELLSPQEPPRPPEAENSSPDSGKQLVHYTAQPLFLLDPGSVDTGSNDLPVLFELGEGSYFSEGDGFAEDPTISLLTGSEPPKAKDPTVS
How it was run: as §1

[12] = molecular target: T7, SPIC (Homo sapiens, UniProt Q8N5J4 1-248); conditions: protein: recombinant; tags: N-terminal GST; dsDNA, one strand shown
T7 sequence: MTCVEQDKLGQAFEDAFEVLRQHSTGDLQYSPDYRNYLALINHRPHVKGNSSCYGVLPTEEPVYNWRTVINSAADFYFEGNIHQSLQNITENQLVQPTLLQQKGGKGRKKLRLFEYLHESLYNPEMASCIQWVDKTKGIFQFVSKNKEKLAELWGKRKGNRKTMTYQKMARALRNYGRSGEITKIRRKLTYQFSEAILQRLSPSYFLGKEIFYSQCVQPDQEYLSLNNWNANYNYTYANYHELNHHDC
How it was run: as §1

[13] = molecular target: ELF4 (Homo sapiens, UniProt Q99607 1-663); conditions: protein: recombinant; tags: N-terminal GST; dsDNA, one strand shown
ELF4, sequence (Q99607 whole entry): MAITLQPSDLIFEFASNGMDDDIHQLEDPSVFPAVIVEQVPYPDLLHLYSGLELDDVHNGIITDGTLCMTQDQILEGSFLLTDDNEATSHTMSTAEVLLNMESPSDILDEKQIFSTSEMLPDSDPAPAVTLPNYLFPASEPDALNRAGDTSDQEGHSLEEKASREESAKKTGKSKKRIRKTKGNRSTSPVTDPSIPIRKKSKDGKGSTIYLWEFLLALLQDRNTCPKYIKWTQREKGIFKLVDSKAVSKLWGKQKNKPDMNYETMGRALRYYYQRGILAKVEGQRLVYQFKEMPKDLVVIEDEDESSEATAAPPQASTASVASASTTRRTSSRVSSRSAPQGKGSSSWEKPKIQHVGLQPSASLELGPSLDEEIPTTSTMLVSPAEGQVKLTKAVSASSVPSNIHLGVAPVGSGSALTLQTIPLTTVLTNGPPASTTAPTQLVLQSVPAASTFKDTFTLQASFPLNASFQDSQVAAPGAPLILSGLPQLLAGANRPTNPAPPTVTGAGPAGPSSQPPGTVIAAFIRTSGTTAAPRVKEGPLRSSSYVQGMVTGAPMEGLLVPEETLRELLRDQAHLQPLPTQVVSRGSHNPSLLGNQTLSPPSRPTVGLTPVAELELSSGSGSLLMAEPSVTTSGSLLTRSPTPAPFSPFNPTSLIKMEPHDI
How it was run: as §1

[14] = molecular target: T8, ELK4 (Homo sapiens, UniProt P28324-2 1-405); conditions: protein: recombinant; tags: N-terminal GST; dsDNA, one strand shown
T8 sequence: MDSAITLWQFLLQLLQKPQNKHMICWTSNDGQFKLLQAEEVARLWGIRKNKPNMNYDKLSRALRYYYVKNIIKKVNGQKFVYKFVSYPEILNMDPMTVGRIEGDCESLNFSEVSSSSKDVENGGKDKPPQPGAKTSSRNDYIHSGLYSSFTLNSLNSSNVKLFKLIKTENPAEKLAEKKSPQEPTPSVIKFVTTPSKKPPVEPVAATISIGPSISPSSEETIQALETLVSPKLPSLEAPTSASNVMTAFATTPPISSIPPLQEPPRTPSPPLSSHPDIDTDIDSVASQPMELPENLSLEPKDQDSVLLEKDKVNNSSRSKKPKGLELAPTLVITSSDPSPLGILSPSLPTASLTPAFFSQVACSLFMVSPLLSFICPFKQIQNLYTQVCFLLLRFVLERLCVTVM
How it was run: as §1

[15] = molecular target: T9, ETV2 (Homo sapiens, UniProt O00321 1-342); conditions: protein: recombinant; tags: N-terminal GST; dsDNA, one strand shown
T9 sequence: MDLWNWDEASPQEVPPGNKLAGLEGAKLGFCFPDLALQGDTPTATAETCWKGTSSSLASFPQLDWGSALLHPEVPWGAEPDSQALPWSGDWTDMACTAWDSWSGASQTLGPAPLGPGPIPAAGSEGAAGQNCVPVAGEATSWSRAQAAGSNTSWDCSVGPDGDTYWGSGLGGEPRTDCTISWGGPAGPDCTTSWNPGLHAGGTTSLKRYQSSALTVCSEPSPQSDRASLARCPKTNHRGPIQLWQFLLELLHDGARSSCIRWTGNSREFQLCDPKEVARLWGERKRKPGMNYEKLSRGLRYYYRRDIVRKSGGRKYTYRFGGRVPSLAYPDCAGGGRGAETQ
How it was run: as §1

[16] = molecular target: T10, ELF3 (Homo sapiens, UniProt P78545 1-371); conditions: protein: recombinant; tags: N-terminal GST; dsDNA, one strand shown
T10 sequence: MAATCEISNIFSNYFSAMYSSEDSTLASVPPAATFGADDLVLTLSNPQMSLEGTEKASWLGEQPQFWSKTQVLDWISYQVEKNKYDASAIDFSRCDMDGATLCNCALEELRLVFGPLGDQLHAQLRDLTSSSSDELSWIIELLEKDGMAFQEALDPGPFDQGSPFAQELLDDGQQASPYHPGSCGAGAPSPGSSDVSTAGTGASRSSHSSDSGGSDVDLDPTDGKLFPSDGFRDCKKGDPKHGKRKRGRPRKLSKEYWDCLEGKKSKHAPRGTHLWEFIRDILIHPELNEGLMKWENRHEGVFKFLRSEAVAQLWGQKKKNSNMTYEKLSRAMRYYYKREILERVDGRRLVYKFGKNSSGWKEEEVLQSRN
How it was run: as §1

[17] = molecular target: CRX (Homo sapiens, UniProt O43186 1-299); conditions: protein: recombinant; tags: N-terminal GST; dsDNA, one strand shown
CRX, sequence (O43186 whole entry): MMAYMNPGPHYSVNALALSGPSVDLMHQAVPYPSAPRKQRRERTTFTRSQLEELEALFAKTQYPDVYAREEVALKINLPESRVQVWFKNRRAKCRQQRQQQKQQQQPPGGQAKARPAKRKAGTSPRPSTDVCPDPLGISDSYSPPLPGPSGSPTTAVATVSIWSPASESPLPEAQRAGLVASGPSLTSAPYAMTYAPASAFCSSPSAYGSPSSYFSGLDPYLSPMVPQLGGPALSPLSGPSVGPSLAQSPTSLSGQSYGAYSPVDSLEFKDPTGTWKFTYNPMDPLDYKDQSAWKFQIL
How it was run: as §1

[18] = molecular target: ETV1 (Homo sapiens, UniProt P50549 1-477); conditions: protein: recombinant; tags: N-terminal GST; dsDNA, one strand shown
ETV1, sequence (P50549 whole entry): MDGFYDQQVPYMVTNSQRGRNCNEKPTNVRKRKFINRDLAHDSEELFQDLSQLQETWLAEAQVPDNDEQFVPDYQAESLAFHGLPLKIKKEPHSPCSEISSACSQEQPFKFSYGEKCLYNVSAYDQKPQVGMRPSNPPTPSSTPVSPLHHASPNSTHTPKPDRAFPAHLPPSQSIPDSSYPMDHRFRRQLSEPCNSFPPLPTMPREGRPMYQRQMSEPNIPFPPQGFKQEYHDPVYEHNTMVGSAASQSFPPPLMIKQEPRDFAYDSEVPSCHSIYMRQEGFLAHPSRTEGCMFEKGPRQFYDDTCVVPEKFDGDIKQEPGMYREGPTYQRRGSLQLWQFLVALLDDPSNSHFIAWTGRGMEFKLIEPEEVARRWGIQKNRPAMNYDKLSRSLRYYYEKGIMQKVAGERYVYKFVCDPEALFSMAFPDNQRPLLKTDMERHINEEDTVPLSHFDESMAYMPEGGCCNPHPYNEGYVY
How it was run: as §1

GGGTTT
binding signal [1]: 1.17 fold enrichment (6-mer frequency, TF over GST control)
binding signal [2]: 1.1 fold enrichment (6-mer frequency, TF over GST control)
binding signal [3]: 1.1 fold enrichment (6-mer frequency, TF over GST control)
binding signal [4]: 1.1 fold enrichment (6-mer frequency, TF over GST control)
binding signal [5]: 1.11 fold enrichment (6-mer frequency, TF over GST control)
binding signal [6]: 1.05 fold enrichment (6-mer frequency, TF over GST control)
binding signal [7]: 1.05 fold enrichment (6-mer frequency, TF over GST control)
binding signal [8]: 1.03 fold enrichment (6-mer frequency, TF over GST control)
binding signal [9]: 1.06 fold enrichment (6-mer frequency, TF over GST control)
binding signal [10]: 1.08 fold enrichment (6-mer frequency, TF over GST control)
binding signal [11]: 1.12 fold enrichment (6-mer frequency, TF over GST control)
binding signal [12]: 1.16 fold enrichment (6-mer frequency, TF over GST control)
binding signal [13]: 1.2 fold enrichment (6-mer frequency, TF over GST control)
binding signal [14]: 1.12 fold enrichment (6-mer frequency, TF over GST control)
binding signal [15]: 1.33 fold enrichment (6-mer frequency, TF over GST control)
binding signal [16]: 1.05 fold enrichment (6-mer frequency, TF over GST control)
binding signal [17]: 1.25 fold enrichment (6-mer frequency, TF over GST control)
binding signal [18]: 1.1 fold enrichment (6-mer frequency, TF over GST control)
